# Experimental data taken from PubChem BioAssay (NCATS).
# Records with an inconclusive call do not appear. Values without a mark were called inactive. Calls of active or inactive are those of the source. Calls come from the whole dose curve; as a rule, active = well fitted cell-killing curve with a large enough effect; inconclusive = small, poorly fitted or top-dose-only effect; inactive = flat fitted curve, though single readings scatter.
# Assay: OV-SAHO Cancer Cell Toxicity qHTS against the NCATS CANVASS Library (AID 1347348); note: nearly all actives have a fitted effect of over 55% in size
# Settings: OV-SAHO viability, CellTiter-Glo luminescence, 72 h; series mostly up to 38.3 µM; activity change, negative = cytotoxicity: at the top concentration
# Excerpt: Natural products and their derivatives continue to be wellsprings of nascent therapeutic potential. However, many laboratories have limited resources for biological evaluation, leaving their previously isolated or synthesized compounds largely or completely untested. To address this issue, the Canvass library of natural products was assembled (https://tripod.nih.gov/canvass), in collaboration with academic and industry researchers, for quantitative high-throughput screening (qHTS) across a diverse set of cell-based and biochemical assays. The pure (>85% purity by liquid chromatography/mass spectrometry [LC/MS]) Canvass library of 346 natural products were submitted by 45 academic laboratories and companies around the world. We collected pure natural products to circumvent deconvolution and structure elucidation due to time and resource limitations. The library was formatted into 1536-well plates and evaluated in 50 qHTS (in an 11-pnt concentration series) bioassays with broad scope of disease-relevant mechanisms. The resulting data set from 50 different assays was then systematically analyzed to identify overall trends and specific natural products with interesting biological activities. Reported herein are the results of each individual qHTS and their corresponding assay protocol. National Center for Advancing Translational Sciences (NCATS), Rockville, MD National Institute of Health (NIH), Bethesda, Maryland
# Cancer Cell Toxicity protocol for cell lines COV-362, OV-KATE, OV-SAHO, UWB1.289, UWB1.289-WTBRCA1, HEK-293, HPAF-II, Panc-1005, SW1088, or U-118MG. 1. In a 1536 well, white solid bottom tissue culture plates (Corning 7494), corresponding cells (COV-362, OV-KATE, OV-SAHO, UWB1.289, UWB1.289-WTBRCA1, HEK-293, HPAF-II, Panc-1005, SW1088, or U-118MG) were dispensed in each well at a final concentration of 1000 cells / well (6uL volume) using the Multidrop Combi (Thermo Fisher Scientific) dispenser. 2. The plates were incubated for 4 hours at 37 degrees C/5% CO2/95% Rh. 3. Compounds were pin transferred (~23nL volume) via Wako Pin-tool (Wako Automation, Richmond VA) equipped with a 1536 pin head. The assay plates were treated with compounds in an 11-pnt concentration series with a final concentration range of […] to 85uM. 4. Bortezomib was used as a single dose control (0.5mM column 4, rows 1 - 32) at a final concentration of 1.9uM and as a 16pnt titration (1mM; 1:2 dilution; 16-points; n = 2; column 3, rows 1 - 32) with final concentration range of 0.1nM - 3.8uM. 5. The assay plates were incubated for 72 hours at 37 degrees C/5% CO2/95% Rh. 6. 3uL CellTiter-Glo detection reagent was then added to the plates (columns 2 - 48, rows 1 - 32) and incubated at room temperature for additional 15min. 7. Luminescence signal was acquired via the ViewLux plate reader (PerkinElmer) using a clear filter, 2 second exposure and 2x binning settings.
# % is set by controls: 0 for no effect and ±100 for the full control effect; potency is the fitted concentration of half-maximal effect.
Compound,Potency,"activity change, negative = cytotoxicity"
CC(=O)O[C@@H]1C=C2C(=O)OC[C@]2(O)[C@@]2(C)CCCC(C)(C)[C@H]12,5.94 µM (active),
CC12C[C@]3(O)O[C@@H](O1)[C@]1(COC(=O)c4ccccc4)[C@@H]3CC21OC1OC(CO)C(O)C(O)C1O (stereo not given in full),,-13.7%
Oc1ccc(C2c3c(O)cc(O)cc3[C@@H]3C(c4ccc(O)cc4)c4c(O)cc(O)cc4[C@H]23)cc1 (stereo not given in full),,-16.3%
CN1CC[C@]2(c3cccc4c3N[C@@H]3N(C)CC[C@]43[C@@]34CCN(C)[C@@H]3Nc3ccccc34)c3ccccc3N[C@H]12,18.8 µM (active),
C[C@@H]1O[C@H](c2c(O)cc(O)c3c(=O)cc(-c4ccc(O)cc4)oc23)[C@H](O)[C@H](O)[C@H]1O,,-1.02%
CC(=O)O[C@H]1CC[C@@]2(C)C(CC[C@]3(C)C2CC=C2C4CC(C)(C)CC[C@]4(C)CC[C@]23C)C1(C)C (stereo not given in full),,-2.7%
COc1c(O)cc2oc(-c3ccccc3)cc(=O)c2c1O,,-9.19%
C=C(C)CC[C@H](Cc1c(O)cc(O)c2c1O[C@H](c1ccc(O)cc1O)CC2=O)C(=C)C,,0.206%
C=C1C[C@@]23C=CC(=O)[C@@](C)(CCC(=O)Nc4c(O)ccc(C(=O)O)c4O)C2C[C@@H]1CC3O (stereo not given in full),,-4.91%
C[C@@H](O)[C@H]1OC(=O)C=C2[C@]3(C)[C@H]4[C@H](OC(=O)[C@@]4(C)[C@@H](O)[C@H]4O[C@H]43)[C@H]3O[C@@]231,1.33 µM (active),
C[C@@H]1O[C@@H](Oc2c(-c3ccc(O)cc3)oc3cc(O)cc(O)c3c2=O)[C@H](O)[C@H](O)[C@H]1O,,-9.8%
COc1cc(/C=C2/C(=O)N(c3ccc(O)cc3C(=O)O)[C@H](c3ccc(O)c(OC)c3)C2C(=O)Nc2ccc(O)cc2C(=O)O)ccc1O (stereo not given in full),,1.47%
C=C1/C=C\C(CCC)=C\c2csc(n2)C(C)NC(=O)C[C@@]2(CC(=O)O)CCC(=C)[C@H](C1)S2 (stereo not given in full),,-4.45%
C/C(=C\[C@H](C)C(=O)CCCC1CC(=O)NC(=O)C1)C(O)[C@@H](C)[C@H](O)C/C=C/CC/C=C/C(=O)O (stereo not given in full),,-10.6%
CC(C)=CCC[C@@H](C)[C@@H]1CC[C@@]2(C)C[C@H]3C(C)=CC(=O)[C@@H]3/C(C=O)=C\C[C@H]12,10.6 µM (active),
C=C1C(=O)O[C@H]2C[C@H](C)[C@@H]3CC(=O)C(C)=C3[C@H](O)[C@H]12,14.9 µM (active),
C=C1C[C@@]23C=CC(=O)[C@@](C)(CCC(=O)Nc4c(O)ccc(C(=O)O)c4O)C2C[C@@H]1C(O)C3 (stereo not given in full),,-1.29%
CN1C(=O)C2C(N=CN2C)N(C)C1=O (stereo not given),,-8.08%
OCc1ccc2ocnc2c1,,-11.7%
CCC1=C2CCCN3C(=O)O[C@H]([C@H]1OC(C)=O)[C@H]23,,-9.36%

Compound,Potency,"activity change, negative = cytotoxicity"
CCCCCCCCCCCCCCCC(=O)OC/C=C(\C)CCCC(C)CC(C)C(C)C (stereo not given),,-1.17%
O=Cc1ccc2n1C[C@@]1(C[C@H](O)[C@H](O)CO1)OC2,13.3 µM (active),
CC(C)=CCC/C(C)=C/Cc1c(O)c(CC=C(C)C)c(O)c2c(=O)c3cc(O)ccc3oc12,10.6 µM (active),
C[C@@H]1C(=O)[C@]23CC[C@H]1C[C@]21O[C@H]2C(C)(C)C=CC(=O)[C@]23COC1=O,,4.16%
COc1ccc2cc(NC(=O)C3=NO[C@H]4[C@H](O)C=C[C@@H](Cl)[C@@]4(O)C3)c(=O)oc2c1OC,,-10.6%
C=CC(C)(C)C(=O)[C@@H](C)[C@@H]1CC[C@](C)(C=C)O1,,-2.56%
COc1ccc(/C=C2\COc3cc(O)ccc3C2=O)cc1,,-15.7%
O=C1CC(c2cc(O)cc(O)c2)Oc2cc(O)ccc21 (stereo not given),,-6.92%
O=Cc1ccc2n1C[C@@]1(OC2)O[C@H](CO)[C@@H](O)[C@@H]1O,,-19.3%
O=c1cc(-c2ccc(O)c(O[C@@H]3O[C@H](CO)[C@@H](O)[C@H](O)[C@H]3O)c2)oc2cc(O[C@@H]3O[C@H](CO)[C@@H](O)[C@H](O)[C@H]3O)cc(O)c12,,-8.35%
C=C1C[C@@]23C=CC(=O)[C@@](C)(CCC(=O)Nc4c(O)ccc(C(=O)O)c4O)C2C[C@@H]1CC3 (stereo not given in full),,-9.31%
C[C@@H]1C(=O)[C@]23CC[C@H]1C[C@]21O[C@H]2C(C)(C)C=CC(=O)[C@@]23COC1=O,,-6.59%
O=C1C[C@@H](c2ccc(O)c(-c3c(O)cc(O)c4c3O[C@H](c3ccc(O)cc3)CC4=O)c2)Oc2cc(O)cc(O)c21,,-14.6% [at 22.9 µM]
CC1(C)CCC[C@]2(C)[C@@H]1CC[C@@]13C[C@@H](CC[C@H]12)C(C)(O)C3 (stereo not given in full),,-8.6%
C[C@@H]1O[C@@H](O[C@@H]2[C@@H](O)[C@H](O[C@@H]3[C@@H](O)[C@@H](O)C(O[C@H]4[C@H](OC(=O)[C@]56CCC(C)(C)C[C@H]5C5=CCC7[C@@]8(C)C[C@H](O)[C@H](O[C@@H]9C[C@H](CO)[C@@H](O)[C@H](O)[C@H]9O)[C@@](C)(CO)C8[C@H](O)C[C@@]7(C)[C@]5(C)CC6)OC[C@H](O)[C@@H]4O)O[C@H]3C)OC[C@H]2O)[C@H](O)[C@H](O)[C@H]1O (stereo not given in full),,-3.72% [at 22.9 µM]
COC1C(O)C(OC(N)=O)C(Oc2ccc3c(O)c(NC(=O)c4ccc(O)c(CC=C(C)C)c4)c(=O)oc3c2C)OC1(C)C (stereo not given),,-2.01%
C[C@@]12C[C@@H](C[C@H]3C(=O)O[C@@H](c4ccoc4)[C@H](OC(=O)c4ccccc4)[C@@H]31)OC2=O,,1.46%
CO[C@H]1/C=C/CC[C@@H](S[C@@H]2O[C@H](CO)[C@@H](O)[C@H](O)[C@H]2O)CC(=O)O[C@@H](/C(C)=C/[C@H](C)C(=O)CCCC2CC(=O)NC(=O)C2)[C@@H](C)[C@@H]1O,3.75 µM (active),
CC1C(=O)C23CCC1C[C@@]21O[C@H]2C(C)(C)C=CC(=O)[C@@]23COC1=O (stereo not given in full),,0.613%
O=C(O)CC1OC(=O)c2c(O)cccc21 (stereo not given),,0.208%
